Measurements as given in PubChem BioAssay AID1745856 (National Center for Advancing Translational Sciences (NCATS), 2022).
Hit rate of the full screen: of about 120,000 compounds, about 270 (0.23%) were called active. Not shown: some 5% with an inconclusive outcome. Many of the other results were omitted from the sample, so actives are more common in it than they were. Unmarked numbers belong to inactive results. The call rests on the fitted dose curve.

Experiment: Primary qHTS Assay for Foot and Mouth Disease Virus Antivirals against NCGC Sytravon and CBC Compound Libraries: Firefly Luciferase Signal; further: nearly all actives have a fitted effect of over 60% in size
Settings: FMDV antiviral cell assay; series mostly up to 57.5 µM; activity change, negative = inhibition: at the top concentration
On the % scale 0 is the no-effect control and ±100 the full control effect; potency means the concentration at half of the fitted maximal effect.

Compound | activity change, negative = inhibition [%] | Potency
COc1nc2ccccc2nc1N1CCC(C(=O)Nc2ccccc2F)CC1 | 1.54 | 
Cn1nc(C(=O)NCCc2ccc(F)cc2)c2ccccc2c1=O | 115 | 
COc1ccc(C23CC4CC(CC(C4)C2)C3)cc1C(=O)NC(c1ccccc1)c1ccccc1 | -0.0842 | 
CCCS(=O)(=O)c1ncc(Cl)c(C(=O)Nc2scc(-c3ccccc3)c2C(=O)OCC)n1 | 12.2 | 
CCCc1cc(=O)oc2c(C)c(OCC(=O)OC(C)C)ccc12 | 9.01 | 
CCC1CN(S(=O)(=O)c2cc(-c3cc(C)no3)ccc2C)c2cc(C)ccc2O1 (configuration not stated) | 29.8 | 
COc1ccc(-c2cc(C(=O)N3CCN(CC(=O)N4CCOCC4)CC3)c3ccccc3n2)cc1 | 191 | 
COc1cc(NC(=O)C2CCCN2C(=O)C23CC4CC(CC(C4)C2)C3)c(OC)cc1Cl (configuration not stated) | -13.5 | 
Cc1nc2cc(NC(C)C(=O)Nc3cccc(Cl)c3Cl)ccc2o1 (configuration not stated) | 22 | 
CCCCCNC(=O)N(C)Cc1ccc(C(=O)OC)cc1 | 21 | 
CC(C)Oc1ccc(C2CC(=O)NC3=C2C(=O)CC(C)(C)C3)cc1 (configuration not stated) | 24.8 | 
O=C(CN1CCN(CC(=O)Nc2ccccc2C(=O)c2ccccc2)CC1)Nc1cccc(F)c1 | -12 | 
CCCCCNC(=O)CCc1c[nH]c2ccccc12 | 1.13 | 
CC1CCN(S(=O)(=O)N(C)Cc2ccc3c(c2)OCCO3)CC1 | -4.77 | 
N#Cc1ccccc1NC(=O)c1cnc2ccccc2n1 | 177 | 
Cc1cc(=O)oc2cc(OCC(=O)Nc3ccc(S(=O)(=O)N4CCOCC4)cc3)ccc12 | -5.69 | 
CCc1cccc(CC)c1NC(=O)CC(C)(C(=O)O)c1ccccc1 (configuration not stated) | -1.95 | 
O=C(Oc1ccc(Br)cc1)c1cnccn1 | 142 | 
Nc1nccnc1C(=O)Nc1cccc(NC(=O)c2ccncc2)c1 | 8.94 | 
COc1ccc2c(C)c(CC(=O)N3CCN(c4ccccn4)CC3)c(=O)oc2c1OC | -12.5 | 
Cc1cc(=O)oc2c(C)c(OCC(=O)NCCc3ccc(S(N)(=O)=O)cc3)ccc12 | -12 | 
CC(Oc1ccccc1F)C(=O)Nc1c(F)cccc1F (configuration not stated) | -5.6 | 

Compound | activity change, negative = inhibition [%] | Potency
N#C/C(=C/c1ccco1)c1nc2ccccc2[nH]1 | 181 | 
Cc1ccc(-c2noc(-c3occc3Br)n2)cc1 | 193 | 
COC(=O)c1ccc(CNC(=O)CCCNC(=O)C(C)(C)C)cc1 | 2.4 | 
Cc1nc2cc(NC(C)C(=O)Nc3ccccc3F)ccc2o1 (configuration not stated) | 84.5 | 
CCCCN(C)C(=O)C1CCC(Cn2c(=O)c3sccc3n(Cc3ccccc3)c2=O)CC1 (configuration not stated) | -8.18 | 
COCCn1c(-n2nc(C)cc2C)nc2c1c(=O)n(Cc1ccccc1F)c(=O)n2C | -7.87 | 
Cc1cccc(N(C)C(=O)Cn2nc(Cc3cccnc3)c3ccccc3c2=O)c1 | -0.531 | 
CC1CCCCN1C(=O)CSc1nc2ccccc2n1CCC#N (configuration not stated) | 4.75 | 
CC1CCC(NC(=O)c2ccccc2SCC#N)CC1 (configuration not stated) | 0 | 
CCOCCn1c(NCCCOC)nc2c1c(=O)[nH]c(=O)n2C | 82.8 | 
O=C(NC1CC1)C(Sc1c(Cl)cccc1Cl)c1ccccc1 (configuration not stated) | 21.7 | 
Cc1cc(SCC(=O)NC(=O)NCC(C)C)nc2ccccc12 | 18.6 | 
COc1ccc(NC(=O)CSCc2cc(=O)n3cc(C)ccc3n2)cc1Cl | -10.7 | 
Cn1cc2c(C(F)(F)F)cc(=O)n(CCC(=O)O)c2n1 | 6.41 | 
CCOc1ccc(OCC(=O)NCCc2c[nH]c3ccccc23)cc1 | 19.4 | 
CCCn1nc(C(=O)Nc2ncc(Cc3ccc(F)cc3)s2)ccc1=O |  | 31.6 µM (active)
Cc1nn(CC(=O)NC(C)(C)C)c(C)c1S(=O)(=O)N1CCCC(C(=O)N2CCOCC2)C1 (configuration not stated) | -2.97 | 
Cc1ccsc1CNC(=O)CCc1ccc(F)c(F)c1 | 58.8 | 
Cc1ccc(Cn2c(Br)nc3c2c(=O)n(C)c(=O)n3C)cc1 | 9.46 | 
Cc1ccc2nc(-c3ccccn3)cc(C(=O)O)c2c1 | 21.3 | 
CCC(=O)Nc1ccc(C)cc1-c1nnc(SCC(=O)Nc2cc(Cl)ccc2Cl)[nH]c1=O | -0.529 | 
CC1CCC(=NNC(=S)NC2CCCCC2)CC1 (configuration not stated) | 37.9 | 

Compound | activity change, negative = inhibition [%] | Potency
COCCCNC(=O)Cc1c(C)c2ccc(OC(C)=O)c(OC(C)=O)c2oc1=O | 36 | 
COc1cc(OC)cc(C(NC(=O)NOCc2ccccc2)c2nccn2C)c1 (configuration not stated) | 21.3 | 
O=C(Nc1ncn(Cc2ccc(Cl)cc2)n1)c1ccn(COc2ccc(F)cc2F)n1 | -5.05 | 
COc1ccccc1Oc1coc2cc(OCc3ccc(Cl)cc3)ccc2c1=O | 21.1 | 
Cc1nc(-c2ccc(F)cc2)sc1C(=O)N[C@H](C(=O)O)C(C)C | 23.3 | 
CCCC(=O)Nc1cccc(-c2cc3cc(F)ccc3[nH]2)c1 | 0 | 
CCOC(=O)c1cc(NC(=O)c2ccc(-c3ccccc3)cc2)ccc1N1CCOCC1 | -4.7 | 
Cc1cnc2c(S(=O)(=O)N3CCN(C(C)CC#N)CC3)cccc2c1 (configuration not stated) | 8.29 | 
CCCOc1ccc(NC(=O)COc2cccc(C)c2C)c2cccnc12 | -12.1 | 
CCOc1ccc2c(c1)cc(C(=O)Nc1cc(OC)ccc1OC)n2C | 6.52 | 
CCOc1ccc(CN2CCC(N(C)Cc3ccccc3)CC2)cc1 | 2.31 | 
Cn1c(=O)[nH]c(=O)c2c(C(=O)O)cc(C3CC3)nc21 | 3.96 | 
O=C(CCc1nc2ccccc2s1)NC1CCCCCC1 | 115 | 
O=C(CC12CC3CC(CC(C3)C1)C2)OCC(=O)c1ccc2c(c1)OCO2 | 0 | 
CCCNC(=O)NCc1nc(-c2ccc(OC)cc2)oc1C | 79.5 | 
CCOc1ccc(N(Cc2ccccc2)C(=O)c2nc(SCC)ncc2Cl)cc1 | 0 | 
N#Cc1ccccc1N=Cc1ccc2ccccc2c1 | 92.7 | 
Cc1oc(C)c(C(=O)Nc2ccccc2O)c1C | 0 | 
O=C1CC(c2cccc(Br)c2)c2c(n3c(nc4ccccc43)[nH]c2=O)N1 (configuration not stated) | -10.9 | 
Cc1ccccc1C(C)N (configuration not stated) | -5.82 | 
O=C(CSc1n[nH]c(-c2cc(Cl)ccc2Cl)n1)N1CCCC1 | 14.1 | 
Cc1ccc(C(=O)NC2CCSC2=O)cc1C (configuration not stated) | 0 | 

Compound | activity change, negative = inhibition [%] | Potency
CC(C)C(C#CC(O)(c1ccccc1)c1ccccc1)N(C)C (configuration not stated) | 0.778 | 
COc1ccc(-c2cc(C(=O)NC3CC(C)(C)NC(C)(C)C3)c3ccccc3n2)cc1OC | -27.7 | 
CCOC(=O)c1cc(NCc2c(Cl)cccc2Cl)ccc1N1CCOCC1 | 19.6 | 
CCOC(=O)C1=C(C)NC(=O)NC1c1ccc(C(=O)OC)cc1 (configuration not stated) | 48.5 | 
Cc1ccccc1NC(=O)CSc1nc(C2CC2)n(-c2ccccc2)n1 | 2.27 | 
CNC(=O)NC(=O)CN1CCCC(c2nc3ccccc3o2)C1 (configuration not stated) | -2.97 | 
CCCn1c(NC(=O)c2oc3ccc(OC)cc3c2C)nc2ccccc21 | 6.06 | 
Cc1ccc(CCNC(=O)c2noc(C)c2Cn2nc(C)cc2C)cc1 | 0.415 | 
Cc1cc(C)c2c(c1)C(=O)CCC2 | 14.9 | 
COc1ccc(-c2csc(Nc3cccc(C)n3)n2)cc1OC | 198 | 
CCn1c(=O)c2sccc2n(CC(=O)N2CCOc3ccc(C)cc32)c1=O | -4.07 | 
[O-]/[N+](=C\c1ccc2ccccc2n1)c1ccccc1 | 204 | 
CC(=O)N1CCN(c2c([N+](=O)[O-])cnc3ccc(Br)cc23)CC1 | -9.98 | 
CCCCC(CC)CNC(=O)CCCCn1c(=O)[nH]c2ccsc2c1=O (configuration not stated) | -10.5 | 
Clc1ccc(CN2CCN(c3ncnc4nc[nH]c34)CC2)cc1 | 12.2 | 
Cc1c(Cl)cccc1NC(=O)Cn1cc(C(=O)c2cccs2)c2ccccc21 |  | 7.08 µM (active)
O=C(CN1CCN(C(=O)c2nn(Cc3ccccc3)c(=O)c3ccccc23)CC1)Nc1ccc(F)cc1 | 29.2 | 
C[C@H](NC(=O)C(c1ccccc1)c1ccccc1)C(=O)O | 12.3 | 
Cc1cc(/C=C(/C#N)c2nc3ccccc3n2C)cc(C)c1O | 189 | 
Cc1occc1-c1nnc(SCC(=O)N2c3ccccc3CC2C)o1 (configuration not stated) | 5.98 | 
O=C(OCc1ccc(Cl)cc1Cl)c1c(F)cccc1F | 29.2 | 
CCn1nc(C(=O)Nc2nnc(Cc3ccccc3)s2)c2ccccc2c1=O | 15.9 | 

Compound | activity change, negative = inhibition [%] | Potency
Cc1cc(C)c2c(c1)/C(=N/Nc1nc3ccccc3[nH]1)CCC2 |  | 4.47 µM (active)
COc1ccc(/C=C2\Oc3cc(OS(=O)(=O)c4ccc(C)cc4)ccc3C2=O)c(OC)c1OC | 0.175 | 
Cc1cc(C(F)(F)F)nn1Cc1nc2c3c4c(sc3ncn2n1)CCC4 | -9.93 | 
CCOC(=O)CSCc1cccc(Cl)c1 | 13.3 | 
COc1ccc(Nc2cc(C(=O)NCCCN(C)c3ccccc3)c3ccccc3n2)c(OC)c1 | -7.92 | 
CCOC(=O)C1(C(C)=O)CC(C(=O)c2ccccc2)C(c2ccccc2)C(C(=O)c2ccccc2)C1 (configuration not stated) | 1.77 | 
COc1ccc(-c2csc3c2NC(=O)CC3c2ccc(OCC(N)=O)c(OC)c2)cc1 (configuration not stated) |  | 3.98 µM (active)
CCN(CC)C(=O)c1sc2nc(C(C)(C)C)nc(C)c2c1C | 5.06 | 
CC(C)CNC(=O)COC(=O)Cc1nn(C)c(=O)c2ccccc12 | 3.32 | 
CCN(CC)C(=O)Oc1ccc2c(C)c(-c3ccccc3)c(=O)oc2c1 | 0 | 
FC(F)(F)c1cnc(Sc2nnc(C3CC3)n2-c2ccccc2)c(Cl)c1 | -10.1 | 
CCOc1ccc(N(Cc2ccccc2)C(=O)c2nc(S(C)(=O)=O)ncc2Cl)cc1 |  | 22.4 µM (active)
CCS(=O)(=O)N1CCc2cc(C(=O)CSc3ccc(Cl)cc3)ccc21 | -47.5 | 
COC1CC(OC2CCC3(C=O)[C@H]4CCC5(C)C(C6=CC(=O)OC6)CCC5(O)[C@@H]4CCC3(O)C2)OC(C)C1O (some centres not stated) |  | 0.282 µM (active)
Cc1ccc(C)c(COC(=O)c2ccc3c(c2)NC(=O)CS3)c1 | 9.18 | 
CCc1ccc(Nc2nc3ccccc3nc2NS(=O)(=O)c2ccc(F)cc2)cc1 | 4.14 | 
Cc1ccc(-c2cc(-c3ccccc3)c(C#N)c(SCCS(=O)Cc3ccccc3)n2)cc1 (configuration not stated) | -13 | 
CC(=O)N1CCN(C(=O)CCC(=O)N2CCC(c3noc4cc(F)ccc34)CC2)CC1 | 5.39 | 
COc1ccc2c(c1OC)C(=O)OC2Nc1nc(-c2ccccc2)cs1 (configuration not stated) |  | 28.2 µM (active)
